PubChem BioAssay AID1619 (SRMLSC, 2009)
About 830 (0.38%) of roughly 220,000 compounds were called active.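 Rule for the calls: active = compound inhibiting the enzyme by more than half at any dose during confirmatory dose-response retesting; inconclusive = strong single-dose inhibitors picked by rank but not retested; inactive = the rest.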 Only a sample is shown. Entries with a potency or affinity are not part of this list.

What follows are compounds tested against Leucine aminopeptidase (Plasmodium falciparum (isolate 3D7)) (UniProt Q8IL11) (assay: P. falciparum M17LAP inhibitors, primary screen, biochemical, fluorogenic H-Leu-NHMec substrate, 1536-well (AID 1619;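 note: plate controls were full reaction with DMSO carrier for no effect and no enzyme background for full effect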)). Settings: recombinant M17LAP, H-Leu-NHMec fluorogenic kinetic assay; at 30 µM; hits give high values.
Chain of Leucine aminopeptidase (Plasmodium falciparum (isolate 3D7)) (Q8IL11 whole entry, looked up): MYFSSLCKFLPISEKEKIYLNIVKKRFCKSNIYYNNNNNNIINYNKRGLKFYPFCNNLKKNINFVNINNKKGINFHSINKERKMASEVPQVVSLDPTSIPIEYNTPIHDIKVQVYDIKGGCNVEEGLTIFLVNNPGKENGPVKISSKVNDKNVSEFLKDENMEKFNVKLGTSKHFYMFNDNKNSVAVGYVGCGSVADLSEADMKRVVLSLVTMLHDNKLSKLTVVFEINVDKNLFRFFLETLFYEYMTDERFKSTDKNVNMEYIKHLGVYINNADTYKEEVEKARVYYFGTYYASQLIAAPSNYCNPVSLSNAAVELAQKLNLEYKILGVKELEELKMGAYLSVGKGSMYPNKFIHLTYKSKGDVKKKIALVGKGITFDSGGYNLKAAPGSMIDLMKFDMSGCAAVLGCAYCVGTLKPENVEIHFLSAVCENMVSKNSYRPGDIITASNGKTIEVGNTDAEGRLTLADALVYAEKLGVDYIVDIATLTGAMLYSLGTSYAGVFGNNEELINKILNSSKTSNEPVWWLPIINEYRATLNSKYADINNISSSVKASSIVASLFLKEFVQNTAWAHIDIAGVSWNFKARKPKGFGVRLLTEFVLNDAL

inhibition, inactive:
COc1cccc(CC(=O)n2nc(N)c3cc4ccc(OC)cc4nc32)c1 -8.98%
O=C(CCC(=O)N1CCN(S(=O)(=O)c2ccc(Cl)cc2)CC1)Nc1ccc2ccccc2c1 -4.1%
CCc1ccc(C2NC(=S)NC3=C2C(=O)CC(C)(C)C3)cc1 (configuration not stated) -1.26%
CCOC(=O)c1c(C)[nH]c(C(=O)/C(C#N)=C/c2ccc(OC)c(OC)c2)c1C 9.47%
CC(C)NC(=O)COC(=O)c1ccc(S(=O)(=O)N2CCCC2)cc1 -2.13%
CCCS(=O)(=O)N1CCN(S(=O)(=O)c2ccccc2)CC1 -6.24%
O=C(CCC(=O)N(CC(=O)NC1CCCCC1)c1ccc2c(c1)OCCO2)Nc1ccccn1 9.63%
COc1ccc(Nc2nnc(SCC(=O)c3cc4ccccc4o3)s2)cc1 4.36%
O=C(CSc1nnc(Nc2ccccc2F)s1)c1cc2ccccc2o1 32.5%
O=S(=O)(c1ccccc1)N1CCN(c2nc(-c3cccs3)nc3ccccc23)CC1 4.27%
CC(C)CC(NC(=O)c1cccs1)c1nnc(SCc2ccc(Cl)c(Cl)c2)n1C (configuration not stated) 4.91%
C/C=C/C(=O)OCC(=O)Nc1ccc(SC(F)F)cc1 -1.79%
Cc1nn(-c2ccccc2)c(N2CCCC2)c1/C=C1\N=C(c2ccccc2)OC1=O 2.36%
Cc1ccc(Cl)cc1NC(=O)C1CCCCC1C(=O)O (configuration not stated) 10.3%
O=C(CCC(=O)Nc1ccc(Cl)cc1Cl)NNC(=O)[C@@H]1CCCC[C@@H]1C(=O)O -2.95%
Cc1ccc(F)c(NC(=O)C2CCCCC2C(=O)O)c1 (configuration not stated) 4.08%
O=C(O)C1CC=CCC1C(=O)Nc1ccccc1C(=O)N1CCN(c2ccc(Cl)cc2)CC1 (configuration not stated) 56.6%
COC(=O)c1ccccc1NC(=O)C1CC=CCC1C(=O)O (configuration not stated) 29.7%
O=C(O)C1CCCCC1C(=O)Nc1cccc2ccccc12 (configuration not stated) 39.5%
O=C(O)C1CCCCC1C(=O)Nc1ccc(F)cc1F (configuration not stated) 41.3%
O=C(O)C1CCCCC1C(=O)Nc1ccccc1Cl (configuration not stated) 43.9%
COc1ccc(C(=O)Nc2cccc(-c3nc4ncccc4o3)c2C)cc1OC 2.86%
COc1ccc(Cn2c(CCC(=O)Nc3ccc(C)cc3)nc3cccnc32)cc1 -4.5%
CCOC(=O)C(C(=O)OCC)C1CS(=O)(=O)CC1C(C(=O)OCC)C(=O)OCC (configuration not stated) 17%
COc1ccc(CCNC(=O)CC2Nc3ccccc3NC2=O)cc1 (configuration not stated) 3.68%
COc1ccccc1NC(=O)NCc1ccco1 4.76%
Cc1cc(=O)[nH]c(SCC(=O)Nc2ccc(Br)cn2)n1 19.5%
O=C(CNC1CC1)Nc1cc(C(F)(F)F)ccc1Cl 1.31%
O=C(O)C1CC=CCC1C(=O)NNc1c(Cl)cc(Cl)cc1Cl (configuration not stated) 3.9%
O=C(O)C1=C(C(=O)Nc2cc(C(F)(F)F)ccc2Cl)CCCC1 8.32%
O=C(NNC(=O)[C@H]1CC=CC[C@H]1C(=O)O)c1ccc(Cl)cc1Cl 0.37%
CCOC(=O)c1cnc2c(OC)cccc2c1Nc1ccc2c(c1)OCCO2 2.45%
O=C(Nc1nc2cc3c(cc2s1)OCCO3)c1ccc(N2C(=O)CCC2=O)cc1 0.52%
O=C(O)c1cc2c(cc1Br)OCCCO2 -43.7%
COc1ccc(OC)c(NC(=O)c2cccnc2Sc2ccccc2)c1 -17.3%
CC1CC(C)CN(CCOc2ccc(Br)cc2)C1 (configuration not stated) -2.12%
CC(C)(C)C(=O)N1CCC[C@H]1C(O)(c1ccccc1)c1ccccc1 -4.15%
OC(CNCc1ccccn1)c1ccccc1 (configuration not stated) -7.85%
COc1cccc(NC2=CC(=O)CC(C)(C)C2)c1 -33.9%
S=c1[nH]nc(Nc2ccc(Cl)cc2)s1 11.5%
Clc1cc(Cl)cc(Nc2ncnc(-n3cccc3)n2)c1 12.9%
Clc1ccc(Nc2ccc(Cl)nn2)cc1 -4.12%
COC(=O)C1=C(Nc2cc(Cl)cc(Cl)c2)CSC1 5.27%
CCc1nc2c(c(=O)c3ccccc3n2C)c(=O)n1C1CCCCCC1 11%
O=C(Nc1ccncc1)c1cccc2ccccc12 7%
Cc1nc(NC(=O)Nc2ccc(Cl)cc2)sc1C 2.28%
N#CC(C#N)=C1C=C2C=C(N3CCCCCC3)CCC2CC1 (configuration not stated) 10.6%
N#CC(C#N)=C1C=C2C=C(N3CCCCC3)CCC2CC1 (configuration not stated) 0.1%
O=C1c2ccccc2C(=O)c2cc(S(=O)(=O)Nc3ccccc3)ccc21 9.48%
O=C(Nc1ccc(Cl)cc1)OCc1cn(-c2ccccc2)nn1 6.64%
Cc1nn(-c2ccccc2)c(C)c1/C=N/O 4.53%
C=CCSc1nnc(-c2ccccc2N=Cc2c(C)[nH]n(-c3ccccc3)c2=O)c(=O)[nH]1 56.2%
Cc1ccccc1-c1n[nH]c(=S)n1/N=C/c1c(C)nn(-c2ccccc2)c1C 6.29%
CCOc1ccc(Oc2c(/C=N/NC(N)=O)c(C)nn2-c2ccccc2)cc1 3.82%
Cc1nn(-c2ccccc2)c(C)c1/C=N/n1c(-c2ccccc2Br)n[nH]c1=S -1.13%
CCSc1nnc(-c2cc(Br)ccc2N=Cc2c(C)[nH]n(-c3ccccc3)c2=O)c(=O)[nH]1 0.47%
CC(C)[C@H](NC(=O)[C@H](CCCN=C(N)N)NC(=O)NC(Cc1ccccc1)C(=O)O)C(=O)NC(C=O)CCCN=C(N)N (some centres not stated) 6.32%
O=c1[nH]c(-c2ccc3c(c2)OCO3)nc2c1sc(=S)n2-c1ccccc1 -0.6%
Cc1ccc(CN2C(=O)N/C(=C\c3ccc(-c4ccc(C(=O)O)cc4C)o3)C2=O)cc1 4.73%
Cc1cc(C(=O)O)ccc1-c1ccc(/C=C2\NC(=O)N(Cc3ccc(F)cc3)C2=O)o1 0.19%
Nc1cnc(CNc2ccccc2Cl)cn1 4.54%
CCn1c(N2CCN(S(=O)(=O)c3ccc(F)cc3)CC2)nc2ccccc21 2.95%
CC(=O)Nc1ccc(NC(=O)COC(=O)c2n[nH]c3ccccc23)cc1 2.47%
Nc1nonc1-c1nc2ccccc2n1CC(=O)N/N=C\c1ccc(-c2ccc(Cl)cc2)o1 3.34%
Nc1nonc1-c1nc2ccccc2n1CC(=O)N/N=C/c1ccc(-c2cccc(C(=O)O)c2)o1 31.4%
COc1cccc(C(=O)COC(=O)C(C)N2C(=O)C3C4C=CC(C4)C3C2=O)c1 (configuration not stated) 4%
CC1CCc2nc(NCCO)nc(C(F)(F)F)c2C1 (configuration not stated) 7.69%
COc1ccccc1CCc1nnc(CCC(=O)N(C)Cc2ccncc2C)o1 -1.17%
Cc1ccc2oc(=S)n(C)c2c1 3.68%
O=C(CSc1nnc(-c2ccc(O)cc2)n1Cc1ccco1)c1ccccc1 5.35%
NC(=O)c1c(NC(=S)Nc2ccccc2)sc2c1CCCC2 16.9%
CCOC(=O)c1c(NC(=S)Nc2ccc(Cl)cc2)sc(C)c1C 12.6%
CCOC(=O)c1c(NC(=S)Nc2ccccc2)sc(C)c1C 26.5%
CCOC(=O)c1c(NC(=S)Nc2ccc(F)cc2)sc2c1CCC2 6.14%
OCCN1CCN(c2nc(-c3ccccc3)nc3c2oc2ccccc23)CC1 7.26%
CNC(=O)N(C1=NCC(C)(C)S1)c1ccc(F)c(Cl)c1 -9.97%
COc1cc(/C=N/Nc2ccc3ccccc3c2)ccc1OC(=O)c1ccco1 0.98%
CSc1ccc(/C=N/Nc2ccc(Cl)c(C(=O)O)c2)cc1 12.6%
COc1cc(/C=N/Nc2ccccc2)ccc1OC(=O)c1cccs1 1.12%
COc1cc(/C=N/Nc2cccc(C)c2)ccc1OC(=O)c1ccco1 -4.8%
O=C(O)c1cc(N/N=C/c2ccncc2)ccc1Cl 18.2%
O/N=C/c1ccc(OCc2ccccc2)c(Cl)c1 13.4%
COc1cc(/C=N/Nc2ccc(Cl)cc2)ccc1OC(=O)c1cccs1 4.49%
O/N=C/c1ccc(OCc2ccccc2)c(Br)c1 6.58%
O=[N+]([O-])c1ccc(C[n+]2cccc3ccccc32)cc1 1.34%
O=C(CN1CCCCC1CO)c1ccc(OC(F)F)cc1 (configuration not stated) 6.93%
Cc1cc(NC(=O)CSc2ncnc3c2cnn3-c2cccc(Cl)c2)no1 1.8%
CCn1cc(Br)c(C(=O)NC(C)c2ccccc2)n1 (configuration not stated) -36.5%
Cc1csc(NC(=O)C2CCN(S(=O)(=O)c3ccc4c(c3)oc(=O)n4C)CC2)n1 8.23%
CC(C)(C)C(=O)N1N=C(c2cccc(NS(C)(=O)=O)c2)CC1c1cccs1 (configuration not stated) 29.7%
O=C(CCNS(=O)(=O)c1cccs1)Nc1nccs1 -0.31%
Nc1n[nH]c(C2CCCCC2)n1 -1.74%
O=C(Nc1n[nH]c(C2CCCCC2)n1)C1CCCCC1 -5.77%
Nn1c(SCc2ccccc2F)nnc1-c1ccncc1 1.35%
CCOC(=O)c1sc(NC(=O)Cn2nnc3sc4c(c3c2=O)CCCC4)nc1C -3.69%
C=CCn1c(CNC(=O)c2ccco2)nnc1SCC(=O)Nc1cccc(F)c1 14.5%
Cn1c(CNC(=O)c2ccco2)nnc1SCC(=O)Nc1cccc(Br)c1 7.38%
